PubChem BioAssay AID1578 (Sanford-Burnham Center for Chemical Genomics, 2009)
Among all 290,000 compounds or so, about 3,000 (1%) were called active. The entries come from a sample that favours actives as a whole. Values without a mark were called inactive. Cut-off read from the data, not from the text of the source: active = inhibition mostly above about 36% (no sharp cut-off); inactive = mostly below about 34%.

Experiment: NOD1 signaling inhibitors, primary screen, cell-based, luminescence, uHTS (AID 1578);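 note: HEK-293T reporter cells stimulated with the NOD1 agonist gamma-tri-DAP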
Conditions: NOD1-driven NF-kB luciferase reporter cells, at 4 µM, hits give high values

SMILES | inhibition
CCOC(=O)Cc1csc(NC(=O)c2sc3nc4cc(C)ccc4cc3c2N)n1 | -55.6%
O=C(c1cc(-c2ccc(F)cc2)on1)N1CCCCCC1 | -53.7%
CCOC(=O)/C(C#N)=C\c1cccnc1 | -19.2%
COc1ccc(-c2noc(N3CCC(C(=O)NCCCN4CC(C)CC(C)C4)CC3)n2)cc1 (configuration not stated) | -3.9%
CCOc1ccc(N(CC(=O)O)S(=O)(=O)c2ccc(F)cc2)cc1 | 22.2%
O=C1C=C(Nc2ccccc2)c2ccccc2C1=O | -24.6%
CC(C)Cn1c(N)c(C(=O)COC(=O)c2ccc(Cl)cc2)c(=O)n(C)c1=O | 4.6%
CCOC(=O)c1nn(-c2ccccc2)c2nnc(Cc3ccccc3)c(=O)n12 | 45.2%
Cc1cc(C)c(OCCCCn2cnc3ccccc3c2=O)c(C)c1 | 12.5%
Cc1ccc(S(=O)(=O)c2nc(S(=O)(=O)c3ccccc3)sc2N2CCN(CCO)CC2)cc1 | 18%
CCN(C(=O)CSc1nc2cc(C(=O)OC)ccc2c(=O)n1Cc1ccco1)c1cccc(C)c1 | 74% (active)
Cn1ncc(Cl)c1C(=O)N/N=C/c1cccc(OC2CSC2)c1 | -1.4%
O=C(Cc1ccccc1)Nc1cc2c(cc1Cl)OCCCO2 | -59.9%
CC(C)(C)C1CCC(=O)N(CCSc2ccccc2)CC1 (configuration not stated) | -65%
Cc1ccc(C(=O)NNC(=S)NC(=O)c2ccc(Cl)cc2)cc1 | 31.1%
O=C(Nc1ccc(Cn2cccn2)cc1)c1ccc(COc2ccccc2Br)cc1 | 60.2%
Cc1cccnc1CN1CCN(C(=O)CCc2nnc(CCc3ccccc3)o2)CC1 | -55.3%
Cc1nc2ccccn2c1-c1ccnc(SCc2ccc(Cl)cc2)n1 | 37.7% (active)
Cn1c(Cc2ccccc2)nnc1SCC(=O)N1CCN(c2ccccc2)CC1 | -14.3%
O=C(NNS(=O)(=O)c1ccc([N+](=O)[O-])cc1)C(=O)Nc1cccc(C(=O)O)c1 | -14.5%
CCC(C)NC(=O)Nc1ccc(Br)cc1 (configuration not stated) | -16%
COc1cc2c(cc1OC)CN(C(=O)COc1ccc(C#N)cc1)CC2 | 10%
Cc1ccc(NC(=O)CCNC(=O)c2ccco2)cc1Cl | -23.6%
COc1ccc(C(=O)NNC(=O)CN2CCC(n3nnc4cc(C)ccc43)CC2)cc1 | -14.9%

SMILES | inhibition
CCOC(=O)c1ccccc1Nc1cn(C(C)=O)c2ccccc12 | -3.8%
CCc1ccc(C2=NNC(=Nc3cccc(S(=O)(=O)N(C)C)c3)SC2)cc1 | 72.3% (active)
O=C(Nc1cccc(Cl)c1)N(Cc1nc2ccccc2c(=O)[nH]1)Cc1cccs1 | -26.5%
CCOC(=O)c1cccc(NC(=O)Nc2ccc(OCC)cc2)c1 | -13.8%
O=C(Nc1ccn(Cc2cccc3ccccc23)n1)c1cccnc1 | 7.1%
COC(=O)CN(c1ccc(OC)c(OC)c1)S(C)(=O)=O | -16%
Cc1ccc(OCCCn2cc(C#N)c3ccccc32)cc1 | 26.6%
CCC(=O)Nc1ccc(Cl)c(NC(=O)c2cccc(OC)c2)c1 | -28.2%
CCN=C1NN=C(c2cc(C)n(CCc3ccccc3)c2C)CS1 | -15%
Cc1cc(C)n2nc(C(=O)Nc3c(C)nn(Cc4ccc(F)cc4)c3C)cc2n1 | -36.9%
CCC(=O)Nc1ccc(Cl)c(NC(=O)c2c(OC)cccc2OC)c1 | 7%
FC(F)(F)c1cc(-c2ccccc2)nc(N2CCCCC2)n1 | 8.3%
Cn1ncc(Br)c1C(=O)N/N=C/c1cccc(OC2CSC2)c1 | 60.4% (active)
O=C1CCC(C(=O)Nc2cccc3ccccc23)N1 (configuration not stated) | 8.1%
Cc1ccc(S(=O)(=O)CCC(=O)OCC(=O)c2c[nH]c3ccccc23)cc1 | 17.3%
CCOC(=O)C1(Nc2nccs2)Sc2ccccc2NC1=O (configuration not stated) | 24.1%
Cn1c(=O)c2[nH]c(COc3ccc(C(C)(C)C)cc3)nc2n(C)c1=O | 34.1% (active)
CNC(=O)COC(=O)[C@@H](Nc1ccc(S(=O)(=O)N2CCOCC2)cc1[N+](=O)[O-])C(C)C | -8.1%
Cc1cc(=O)[nH]c(N=N/C(=N/Nc2ccccc2C)c2ccccc2)n1 | 45.2%
CCOC(=O)c1[nH]c(C)c(CN(CCc2ccc(OC)c(OC)c2)C(=O)CCCC(=O)O)c1C | -27.8%
COc1ccccc1N1CCN(C(=O)C2CC=CCC2C(=O)O)CC1 (configuration not stated) | -7.7%
CCCCn1c(Cc2ccccc2)nnc1SCC(=O)Nc1cc(C)on1 | 112% (active)
N#Cc1ccc(-c2nc3cc(C#N)c(C#N)cc3nc2-c2ccccc2)cc1C#N | 48.5% (active)
